ELG1 DNA repair: ELG1-dependent DNA repair inhibition | HEK293T ELG1-luciferase reporter, luminescence, 16 h; DNA damage induced by 5-fluorouridine | Potency, µM (highest dose often 46.1 µM), inactives show at the top dose activity change, negative = inhibition, most hits filed as inhibitors | hit rate 2.3% among 330,000 | AID 504467; further: potency means the concentration at half of the fitted maximal effect; nearly all actives have a fitted effect of over 55% in size
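Quantitative HTS, concentration-response format. 2,000 cells/well co-treated with 5-fluorouridine and compound, 16 hr in 5% CO2 at 37 °C; ONE-Glo luminescence read after 30 min.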
HT1080-NT tox: kills 2HG-producing HT-1080-NT fibrosarcoma cells; HT-1080-NT fibrosarcoma viability, CellTiter-Glo ATP luminescence, 48 h; Potency, µM (highest dose often 46.1 µM), inactives show at the top dose activity, negative = less viability, hits mostly cytotoxic; hit rate 1.6% among 360,000;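 further: NT is the 2HG producing partner of a matched IDH1 knockdown line; potency means the concentration at half of the fitted maximal effect; 0% = DMSO-treated cells and -100% = media-only wells without cells; nearly all actives have a fitted effect of over 55% in size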
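Compounds were tested in concentration-response format on HT-1080-NT cells for 48 hours at 37 degrees C. Cell viability came from CellTiter-Glo luminescence; curves were classified by r2, response magnitude and activity.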
HT1080 IDH1KD tx: HT-1080 IDH1 knockdown cell toxicity (counter line); HT-1080 IDH1 knockdown viability, ATP luminescence, 48 h; AID 686971; hit rate 2% among 360,000; Potency, µM (series often up to 46.1 µM), for inactives: top-dose activity, negative = toxicity, most hits filed as cytotoxic;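 further: potency means the concentration at half of the fitted maximal effect; 0% = DMSO wells and -100% = cell-free medium wells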
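Knockdown cells (IDH1KD HT-1080) received compounds 2 h after plating at 750 cells/well and were kept 48 h at 37 °C in 5% FBS RPMI. A CellTiter-Glo luminescence read gave % activity for curve fitting.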
TDP1 cell CPT: growth inhibition of DT40 Tdp1-/-;hTDP1 cells with camptothecin (screen for TDP1 inhibitors). chicken DT40 Tdp1-/-;hTDP1 cells + 20 nM CPT, ATP luminescence, 48 h. Potency, µM (highest dose often 46.2 µM), for the others: at the highest dose activity change, negative = growth inhibition, hits mostly inhibitors. hit rate 12% among 420,000; further: potency means the concentration at half of the fitted maximal effect; nearly all actives have a fitted effect of over 55% in size
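Chicken DT40 Tdp1-/- cells stably complemented with human TDP1 were seeded at 400 cells/well in medium containing 20 nM camptothecin, exposed to pin-transferred compounds, and grown at 37 °C for at least 48 hr. Viability was read as ATP luminescence.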
IL1B secr inh: inflammasome signaling inhibition, IL-1 beta readout. THP-1 LPS/ATP IL-1B secretion, AlphaLISA, 16 h; stronger effect = lower value. activity change, % at 57.5 µM. hit rate 4.7% among 360,000; in the data active means activity change below about -50%; inconclusive means mostly about -30% to -49%
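THP-1 cells pretreated 1 hr with compounds (up to 57.5 uM final), then stimulated with LPS (250 ng/mL final) plus ATP (1.25 mM final); secreted IL-1B measured by AlphaLISA after 16 hr, decreased signal indicating inhibition.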
TDP1 cell noCPT: qHTS for Inhibitors of human tyrosyl-DNA phosphodiesterase 1 (TDP1): qHTS in cells in absence of CPT; DT40 Tdp1-/- hTDP1 cells, no CPT, ATP luminescence, 48 h; Potency, µM (doses to about 46.2 µM), for the others: at the highest dose activity change, negative = growth inhibition, actives largely listed as inhibitors; hit rate 15% among 420,000; further: potency means the concentration at half of the fitted maximal effect; nearly all actives have a fitted effect of over 55% in size
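Luminescent ATP content (CellTiter-Glo) served as the growth readout. Knockout chicken DT40 cells expressing human TDP1 were exposed to compounds without camptothecin for a minimum 48 hr at 37 °C.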
Starred values were filed as active, the others as inactive; i = inactive; ? = inconclusive; . = no result shown; ! = not confirmed by another sample; [ ] = remark or other dose. Rows were chosen to be rich in hits. Some 19% of all compounds tested hit in one or more screens of this group. Unless noted, the call rests on the fitted dose curve; in most records, active means well fitted curve in the direction sought with a large enough effect; inconclusive means small, poorly fitted or top-dose-only effect, or another doubt; inactive means no such curve, though single readings can be large; an effect the other way counts as inactive or inconclusive. Unless noted, on the % scale 0 is the no-effect control and ±100 the full control effect.

SMILES	ELG1 DNA repair	HT1080-NT tox	HT1080 IDH1KD tx	TDP1 cell CPT	IL1B secr inh	TDP1 cell noCPT
O=C(CCl)N1N=C(c2cccs2)CC1c1ccco1 (centres undefined)	23.1µM*	5.17µM*	4.11µM*	2.91µM*	-99.7*	2.91µM*
Cc1cccc(N2CCN(C(=O)Nc3cn(CC(C)C)c(=O)c4ccccc34)CC2)c1C	.	.	.	8.2µM*	.	7.31µM*
Cc1cccc(N2CN(S(=O)(=O)c3cccc([N+](=O)[O-])c3)c3nc4ccccc4nc32)c1	-0.3%	8.1%	27.9%	-0.5%	1.6	-15.5%
COc1ccc(N=C2SC(C(=O)Nc3ccc(OC)cc3)CC(=O)N2CCN2CCOCC2)cc1 (centres undefined)	3.8%	-0.1%	0.0%	-21.3%	-5.0	-18.8%
O=C(CSC1=NC2(CCCCC2)N=C1c1ccccc1)Nc1ccc2c(c1)OCCO2	?	-3.7%	-7.3%	?	-80.4*	?
CC(=O)Nc1ccc(NC(=O)COC(=O)c2ccccc2OCc2cccc(Br)c2)cc1	.	.	.	-25.8%	.	-18.6%
Cc1ccccc1C(=O)/C(C#N)=N/Nc1c(C)n(C)n(-c2ccccc2)c1=O	-6.4%	-26.3%	?	4.61µM*	0.0	3.66µM*
O=C(/C=C/c1ccco1)Nc1ccc(Oc2ccc(Cl)cc2)cc1	-26.6%	5.8µM*	4.11µM*	4.11µM*	-6.5	3.26µM*
Cc1ccc(NC(=O)c2cc(S(=O)(=O)N3CCc4ccccc43)cn2C)c(Cl)c1	.	.	.	?	.	11.6µM*
CS(=O)(=O)Nc1ccc2c(c1)[C@H]1C[C@H](CC(=O)NCc3cccc(F)c3)O[C@@H](CO)[C@H]1O2	.	-10.8%	-0.2%	-18.1%	-14.4	-27.0%
O=C(NCCCN1CCOCC1)c1cc(-c2cccs2)on1	?	?	11.2µM*	-20.1%	19.4	?
CC1OCC23CC[C@@]4(C)CCC(C)(C)C[C@H]4[C@]2(C)CCC12C3CC[C@@]1(C)C2C(=O)CC(=O)[C@@H]1C (some centres undefined)	.	.	.	13.6%[9.04 µM]	.	-4.2%[9.04 µM]
COc1cc2c(cc1OC)C(COc1ccc([N+](=O)[O-])cc1)NCC2 (centres undefined)	-3.6%	-23.3%	-0.2%	-28.6%	0.0	-20.2%
Brc1cccc(C=Nc2cccc3ncccc23)c1	.	-4.0%	-4.9%	0.8%	27.3	-5.4%
COc1cccc(OC)c1OCCNCC1COc2ccccc2O1 (centres undefined)	.	-8.8%	?	14.6µM*!	-9.0	?
O=C(O)CSc1cc(NS(=O)(=O)c2ccc(Br)cc2)c2ccccc2c1O	14.6µM*	20.6µM*	16.4µM*	2.91µM*	-51.0*	5.17µM*
N#Cc1nc(-c2ccc(OCc3ccccc3)cc2)oc1NCCCn1ccnc1	?	0.0%	17.8%	?	?	20.6µM*
Cc1noc(C)c1CN1C(=O)c2ccccc2C1=O	9.3%	8.9%	2.0%	17.0%	-0.8	10.9%
COc1cc(NC(=O)C2CCN(S(=O)(=O)c3c(C)noc3/C=C/c3ccccc3F)CC2)cc(OC)c1OC	.	.	.	?	.	23.1µM*
CC(C)Cn1c(N)c(C(=O)COC(=O)c2ccc(O)cc2O)c(=O)n(C)c1=O	?	-2.0%	?	?	20.7	25.9µM*
CCCCC(=O)N(C)c1c(C)nc2ccc(C(=O)N(CC)CCN(C)C)cn12	.	21.5%	17.1%	3.2%	1.9	5.4%
COc1ccc(CN2CCC(n3nccc3NC(=O)CCOc3ccccc3)CC2)cc1C	-1.9%	4.5%	-1.3%	?	i	?
C[C@H](CO)N1C[C@H](C)[C@@H](CN(C)Cc2ccncc2)Oc2ccc(NC(=O)Cn3cnnn3)cc2C1=O	?	-6.7%	-4.2%	-6.8%	0.0	?
O=C(c1ccco1)N1CCN(C(=O)c2ccc(CS(=O)c3cccc(Cl)c3)o2)CC1 (centres undefined)	-1.8%	-1.7%	6.2%	-15.7%	23.9	-16.5%
CCOC(=O)N1CCc2c(sc3c2c(=O)n(Cc2ccccc2)c(=O)n3Cc2cccc(C)c2)C1	-8.9%	-3.6%	-14.9%	13µM*	-18.7	13µM*
SMILES	ELG1 DNA repair	HT1080-NT tox	HT1080 IDH1KD tx	TDP1 cell CPT	IL1B secr inh	TDP1 cell noCPT
COc1ccc(-c2ccc3c(c2)S(=O)(=O)c2cccc(C(=O)NCCOc4ccccc4)c2C3=O)cc1OC	?	9.7%	3.3%	18.4µM*	15.6	?
CCOC(=O)COc1cc(C)c(Cl)cc1C(=O)c1ccn2nc(-c3ccc(OC)cc3)cc2n1	.	.	.	?	.	13µM*
Cc1ccc(CSc2nnc3[nH]c(=O)cc(-c4ccccc4)n23)cc1	.	.	.	3.4%	.	-5.6%
NCCNc1ccc([N+](=O)[O-])c(Sc2nc3ccccc3[nH]2)c1	-3.1%	0.2%	-20.7%	?	-6.1	16.4µM*
CCN(CC(=O)NCc1ccc(F)cc1)CC(=O)Nc1cc(S(=O)(=O)N(C)C)ccc1C	?	3.8%	-0.7%	?	26.8	-15.2%
O=C(O)CNC(=O)CCCn1nnc2ccccc2c1=O	-20.6%	2.8%	-2.9%	0.0%	-0.8	26.3%
Cc1nn(-c2ccccc2)c(C)c1-c1nnc(C(F)(F)F)o1	-6.3%	8.0%	20.6%	-12.7%	12.8	-16.6%
Cc1cccc(NC(=O)c2cc(S(=O)(=O)N3CCc4ccccc43)cn2C)c1C	11.9%	-4.6%	-2.6%	-19.6%	0.0	-18.5%
Cc1ccc2c(c1)c1c3n2CCN(C(=O)CCl)C3CCC1 (centres undefined)	8.2%	16.4µM*	?	4.61µM*	-98.6*	3.26µM*
CC1(c2ccc3c(c2)OCO3)NC(=O)N(CC(=O)Nc2ccccc2[N+](=O)[O-])C1=O (centres undefined)	-1.6%	-2.4%	4.2%	-1.8%	37.9	11.7%
O=[N+]([O-])c1cc(-c2ccccc2)cc([N+](=O)[O-])c1O	.	18.4µM*	?	?	19.5	18.4µM*
Cc1sc2ncnc(Nc3ccccc3)c2c1C	11.8%	-9.0%	4.1%	?	-4.3	?
CCOC(=O)c1nnc(-c2cccs2)nc1Oc1ccccc1C(=O)OC	11.0%	-2.4%	-2.8%	-23.2%	25.7	-27.9%
C=C(C)COc1ccc(-c2n[nH]c(C)c2Oc2ccccc2OC)c(O)c1	?	?	?	14.6µM*	-29.6	?
O=C(CCCN1C(=O)/C(=C/c2ccccc2)SC1=S)Nc1cccc(O)c1	?	-27.0%	-23.5%	18.4µM*	-52.3*	23.1µM*
Cc1ccc(Cl)cc1NC(=O)Cn1c(=O)cc(C)c2c(C)nn(C)c21	.	.	.	11.6µM*	.	?
O=C(CCl)NC(Cc1ccccc1)c1ccccc1 (centres undefined)	?	?	16.4µM*	14.6µM*	-95.4*	23.1µM*

Screening data from PubChem.
